CDK5 inh – blocks human CDK5/p35 kinase activity; 330,000 tested, 0.01% active; inhibition, % at 10 µM; AID 488839; Recombinant CDK5/p35, ADP-Glo luminescence, 60 min;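 active = highest replicate inhibition of at least 50% and at least 75% of replicates reaching 50%; inconclusive = only one of the two criteria met; inactive = both criteria failed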;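 also: plate controls were DMSO neutral control for no effect and GW8510 at 10 µM for full effect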
esBAF inh – blocks esBAF chromatin remodeling in mouse ES cells. Bmi1-luciferase knock-in reporter, 24 h; 100% = twice the neutral-well signal. reporter increase, % at 12.5 µM. 350,000 tested, 2% active; in the data active = activation above about 40%; inconclusive = no clear call, values can overlap the other calls;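 also: 0% = median of the plate's neutral control wells and 100% = double that signal; a rise in the Bmi1 reporter signal indicates esBAF inhibition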
Rtt109 Vps75 – inhibitors of Candida albicans Rtt109/Vps75 histone acetyltransferase | purified Rtt109/Vps75, ThioGlo CoA-SH fluorescence, 4 h | 330,000 tested, 0.16% active | Q5AAJ8 | inhibition, % at 34.9 µM | AID 540336;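 active = inhibition of at least 50% in every replicate; inconclusive = best replicate reaches 50% inhibition but some replicates fall short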
SMARCA2 activ – increases SMARCA2 function in MMTV reporter cells; 370,000 tested, 1% active; MG213 cells, MMTV-luciferase reporter, dexamethasone, overnight; AID 652017; activation, % at 9.1 µM; in the data active = activation above about 7.8%;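 also: 0% = vehicle wells and 100% = reference activator wells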
DYRK1A inh – blocks rat Dyrk1A kinase activity; 310,000 tested, 0.43% active; ADP-Glo luminescence, NFATc1 peptide; Q63470; inhibition, % at 12.5 µM; in the data active = inhibition above about 50%;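 also: plate controls were vehicle with enzyme for no effect and no enzyme for full effect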
dFosB act-1 – mouse delta FosB homodimer activation. P13346. purified delta FosB, TAMRA-CDK5 oligo fluorescence polarization; percent of positive-control signal above neutral wells. activation, % at 25 µM. 340,000 tested, 0.99% active;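 active = mean activation above about 17%, with every replicate also reaching it, limit read from the data, passing the limit was not always enough; inconclusive = only one of the two conditions met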
Target sequence (P13346 whole entry, looked up): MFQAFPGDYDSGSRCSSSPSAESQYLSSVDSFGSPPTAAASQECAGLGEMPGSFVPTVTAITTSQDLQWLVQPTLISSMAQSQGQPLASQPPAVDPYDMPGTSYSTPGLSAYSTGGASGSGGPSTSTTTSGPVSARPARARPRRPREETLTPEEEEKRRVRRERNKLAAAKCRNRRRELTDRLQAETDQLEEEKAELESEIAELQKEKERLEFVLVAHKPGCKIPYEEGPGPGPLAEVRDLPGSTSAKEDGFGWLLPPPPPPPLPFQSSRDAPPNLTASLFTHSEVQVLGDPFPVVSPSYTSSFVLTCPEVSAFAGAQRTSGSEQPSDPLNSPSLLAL
dFosB act-2 – enhances mouse delta FosB homodimer binding to DNA. AID 588690. purified delta FosB, TAMRA-CDK5 oligo fluorescence polarization; normalised: neutral wells 0, positive control 100. shares compounds with dFosB act-1. activation, % at 24.9 µM. 2,400 tested, under 10 active;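 active = highest replicate activation at or above 34% and every replicate reaching that threshold; inconclusive = meets only one of the two criteria; inactive = meets neither criterion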;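 also: higher polarization means more probe DNA bound by delta FosB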
Starred values were filed as active, the others as inactive; u = inconclusive; x = no result shown. Most compounds without a hit are left out; they make up all but 3.2% or so of the library.

SMILES	CDK5 inh	esBAF inh	Rtt109 Vps75	SMARCA2 activ	DYRK1A inh	dFosB act-1	dFosB act-2
Cc1cc(N/N=C/c2ccccc2Cl)nc(NCc2ccccc2)n1	-2.1	x	-1.3	-1.9	-7.0	50.8*	4.3
C[C@H](CO)N1C[C@H](C)[C@@H](CN(C)Cc2ccccc2C(=O)O)Oc2cc(-c3ccc(C(=O)N(C)C)cc3)ccc2S1(=O)=O	x	0.0	x	x	x	x	x
CCOC(=O)c1sc(=NC(=O)c2ccc(F)cc2)n(C)c1C	0.1	27.0	12.2	3.2	-0.7	-3.2	x
Clc1cccc(-c2ccnc3nc(-n4cccc4)nn23)c1	0.2	x	1.2	-1.7	-2.7	36.5*	-2.1
Cc1cccc(C)c1NC(=O)COC(=O)c1cc(=O)[nH]c2ccccc12	0.0	-0.1	-4.8	2.4	x	42.5*	2.7
Cc1cc(C)cc(C(=O)Nc2ccc(NC(=O)Cc3ccccc3)cc2)c1	0.3	-0.7	-4.9	-3.1	13.9	42.7*	5.0
O=C(COC(=O)CNC(=O)c1ccc(Br)cc1)Nc1nnc(-c2ccccc2)o1	-0.7	-0.5	3.3	-0.7	-4.2	20.5*	-1.1
Cc1cccc(C)c1NS(=O)(=O)c1ccc(NC(=O)c2ccc(Cl)c([N+](=O)[O-])c2)cc1	-2.4	0.0	4.7	0.2	-2.3	39.6*	-1.5
CCCc1cc(=O)oc2cc(OCC(=O)NCCc3c[nH]c4ccc(OC)cc34)ccc12	-0.9	3.6	2.2	-1.8	2.6	18.5*	1.6
CCOC(=O)c1c(C)[nH]c(C(=O)OCC(=O)Nc2cc(C)ccc2OC)c1C	-0.1	2.4	-14.6	-1.2	-16.5	23.2*	-0.3
Cc1cc(N2CCN(C)CC2)nc2ccc(NC(=S)NCCCN3CCc4ccccc4C3)cc12	-0.6	x	23.6	-0.5	-4.4	30.6*	0.5
COC(=O)C[C@H]1CC[C@@H]2[C@H](COc3ccc(NC(=O)c4cc(F)cc(F)c4)cc3C(=O)N2C)O1	x	-0.4	x	x	x	x	x
Cc1cc(C)c(NC(=O)CSc2nc3ncc(Br)cc3[nH]2)c(C)c1	-0.7	-1.0	-5.3	-3.6	-0.9	30.4*	-1.1
Cc1noc(C)c1NC(=O)N(C)C[C@@H]1OCCCC[C@H](C)Oc2ccc(NS(C)(=O)=O)cc2C(=O)N([C@@H](C)CO)C[C@@H]1C	x	-4.3	x	x	x	x	x
COc1ccc(C(=O)Sc2ccc(Cl)cc2)cc1OC	-0.5	-4.3	-7.1	1.1	-0.6	20.7*	-2.2
CCOC(=O)/C=C/C(=O)Nc1ccc(S(=O)(=O)Nc2c(C)cc(C)cc2C)cc1	0.3	x	-9.6	1.9	0.7	19.9*	6.2
Cc1ccccc1NC(=O)CSc1nc2scc(C)c2c(=O)[nH]1	-1.9	-1.2	-8.7	-1.1	-0.4	27.5*	3.0
C[C@H]1CN([C@@H](C)CO)C(=O)c2c(c3ccccc3n2C)-c2ccccc2CO[C@H]1CN(C)C(=O)c1ccc(F)cc1	x	0.1	x	x	x	x	x
Cc1ccc(C)c(NC(=O)C(OC(=O)c2ccc(CO)cc2)c2ccccc2)c1 (centres undefined)	1.2	-7.2	-3.2	-0.3	-3.6	34.9*	2.9
COc1ccc(CNC(=O)C[C@@H]2C[C@@H]3c4cc(NC(=O)NC5CCCC5)ccc4O[C@@H]3[C@H](CO)O2)cc1	x	0.3	x	x	x	x	x
O=C(Nc1nc(-c2cccnc2)cs1)c1ccccc1Cl	1.8	9.6	4.5	-0.8	-7.8	24.4*	6.7
COc1ccc(Cc2c(N)nc(N)nc2N)cc1	1.3	4.2	-0.8	-4.6	2.1	-6.7	x
O=C(Cc1ccncc1)NCC[C@@H]1CC[C@@H](NC(=O)Nc2cccc(F)c2)[C@@H](CO)O1	x	-3.7	x	x	x	x	x
Cc1cccc(Nc2nnc(SCC(=O)c3c(N)n(C4CC4)c(=O)[nH]c3=O)s2)c1	0.5	-1.8	6.9	-2.9	x	-3.6	x
O=C(C[C@H]1C[C@@H]2c3cc(NC(=O)c4cccnc4)ccc3O[C@@H]2[C@@H](CO)O1)NCc1ccccn1	x	-0.3	x	x	x	x	x
CO[C@@H]1CN(C)C(=O)c2ccc(NS(C)(=O)=O)cc2OC[C@@H](C)N(C(=O)c2ccc3c(c2)OCO3)C[C@@H]1C	x	-9.3	x	x	x	x	x
O=C(COC(=O)c1cc(=O)[nH]c2ccccc12)Nc1nc(-c2ccccc2)cs1	-2.3	22.2	-3.8	1.9	11.5	55.4*	4.1
COc1ccccc1C(=O)Nc1ccc(-c2nnn(CC(=O)NCc3ccco3)n2)cc1	1.7	6.5	7.7	-0.3	-7.3	41.8*	6.7
